# Pf Dd2 inh – P. falciparum Dd2 growth inhibition | SYBR Green, 72 h; stronger effect = lower value | activity change, % at 10 µM | 2.3% of 94,000 active; in the data active = activity change below about -80%; inconclusive = no clear call, values can overlap the other calls
# T cruzi growth-1 – blocks T. cruzi growth in NIH3T3 culture. T. cruzi beta-gal in NIH3T3, GalScreen luminescence, 90 h. AID 624255. 5.9% of 77,000 active. inhibition, % at 8.34 µM;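 active = mean inhibition above about 93%, with at least 55% of replicates each passing it, limit read from the data, passing the limit was not always enough; inconclusive = only one of those two conditions holds; inactive = neither condition holds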
# C diff growth – inhibitors of Clostridium difficile growth; Clostridium difficile clinical isolate growth, OD600, 24 h; stronger effect = lower value; growth activity, negative = inhibition, % at 16 µg/mL (by protocol); 0.25% of 86,000 active; AID 1259249;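 active = mean growth activity at or below -80% and every replicate also at or below -80%; inconclusive = mean at or below -80% but some replicate above -80%; inactive = mean growth activity above -80%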;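 note: 0% = DMSO wells and -100% = levofloxacin 16 µg/mL wells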
# T cruzi growth-2 – Trypanosoma cruzi proliferation inhibition | T. cruzi beta-gal in NIH3T3, GalScreen luminescence, 90 h | 72% of 5,600 active | AID 651739 | inhibition, % at 8.35 µM | shares compounds with T cruzi growth-1;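 active = mean replicate inhibition above about 95% and at least 55% of replicates individually reaching it, limit read from the data; inconclusive = only one of the two criteria is met; inactive = neither criterion is met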
# T cruzi growth-3 – blocks T. cruzi growth in NIH3T3 host cells | shares compounds with T cruzi growth-1 | T. cruzi beta-gal in NIH3T3, GalScreen luminescence, 90 h | inhibition, % at 2.09 µM | 21% of 5,600 active | AID 651740;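 active = mean inhibition above about 95%, with at least 55% of replicates also reaching it, limit read from the data; inconclusive = meets just one of the two conditions; inactive = meets neither condition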;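 note: plate controls were neutral control median for no effect and positive control median for full effect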
# 3T3 cytotox – NIH/3T3 (mouse) viability loss | shares compounds with T cruzi growth-1 | NIH/3T3 viability, CellTiter-Glo ATP luminescence, 90 h | cytotoxicity (signal decrease), % at 8.35 µM | 14% of 5,600 active | AID 651742;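 active = mean signal decrease across replicates above about 35% based on untreated-well scatter, with enough replicates individually passing, limit read from the data; inconclusive = no rule stated though some were filed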;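 note: 0% = median of neutral control wells and 100% = median of positive control wells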
# NIH3T3 tox 2 – kills mouse NIH/3T3 fibroblasts; shares compounds with T cruzi growth-1; inhibition, % at 24.9 µM; NIH/3T3 viability, CellTiter-Glo ATP luminescence, 90 h; 56% of 5,600 active; AID 651744;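 active = mean loss of cell viability signal at or above a set limit, and enough replicates individually reaching it; inconclusive = meets only the mean limit or only the replicate share; inactive = meets neither condition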;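 note: 0% = median of neutral control wells and 100% = median of positive control wells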
# * = called active by the depositor; u = inconclusive; x = no result given; + = active, no number. A selection: hits, their analogues and other compounds. The true share with any hit is near 6.7%.
SMILES,Pf Dd2 inh,T cruzi growth-1,C diff growth,T cruzi growth-2,T cruzi growth-3,3T3 cytotox,NIH3T3 tox 2
CC(=O)N1[C@@H]2c3ccc(C4=CCCC4)c(=O)n3C[C@H]1[C@H](CO)[C@H]2C(=O)N[C@@H](C)c1ccccc1,20.6,88.8,2.9,x,x,x,x
Cc1noc(C)c1NC(=O)Nc1ccc2c(c1)C(=O)N([C@H](C)CO)C[C@@H](C)[C@H](CN(C)S(=O)(=O)c1ccccc1)OCCCC[C@@H](C)O2,-46.7,10.4,3.2,x,x,x,x
CC=Cc1ccc2n(c1=O)C[C@@H]1[C@@H](CO)[C@H](C(=O)NCc3ccccc3F)N(S(C)(=O)=O)[C@H]21 (mixture of isomers),12.7,59.9,3.6,x,x,x,x
C/C=C/c1ccc2c(c1)O[C@H](CN(C)Cc1cccc(F)c1)[C@@H](C)CN([C@@H](C)CO)S2(=O)=O,-19.7,x,28.0,x,x,x,x
COc1ccc(-c2ccc([C@H]3[C@H](C#N)N(C(=O)C4CC4)[C@H]3CO)cc2)cc1,-42.4,78.5,0.9,x,x,x,x
CCCNC(=O)C[C@@H]1CC[C@H]2[C@@H](COC[C@H](O)CN2C(=O)CC)O1,27.4,x,3.7,x,x,x,x
CCC(=O)N1C[C@H]2[C@@H](c3ccccc31)[C@@H](CO)N2Cc1ccccc1F,-14.3,29.2,-1.5,x,x,x,x
C[C@@H]1CN([C@H](C)CO)C(=O)c2cc(-c3cccnc3)cnc2O[C@H]1CN(C)Cc1ccc(Oc2ccccc2)cc1,-64.1,89.4,-0.3,x,x,x,x
CC(C)NC(=O)N(C)C[C@H]1OCCCC[C@@H](C)Oc2ccc(NS(=O)(=O)c3ccc(F)cc3)cc2C(=O)N([C@H](C)CO)C[C@@H]1C,x,34.2,-8.4,x,x,x,x
C[C@H](CO)N1C[C@H](C)[C@H](CN(C)Cc2cccnc2)Oc2cc(/C=C/c3ccccc3)ccc2S1(=O)=O,-57.5,106.7*,12.5,100.4*,96.7*,u,31.3*
N#Cc1cccc(-c2ccc([C@@H]3[C@@H](CO)N4CCCCN(C(=O)Nc5cccc(F)c5)C[C@@H]34)cc2)c1,-29.5,103.9*,22.0,109.8*,71.6,28.2,87.5*
C[C@H](CO)N1C[C@H](C)[C@@H](CN(C)Cc2ccncc2)Oc2cc(-c3ccccc3F)ccc2S1(=O)=O,-16.5,114.2*,8.6,96.0*,100.3*,59.3*,97.8*
C[C@@H]1CN([C@H](C)CO)C(=O)c2cc(NC(=O)CCCN(C)C)ccc2O[C@@H](C)CCCCO[C@@H]1CN(C)C(=O)NC1CCCCC1,23.4,20.2,-2.8,x,x,x,x
C[C@H](CO)N1C[C@H](C)[C@@H](CN(C)S(=O)(=O)c2ccccc2)OCCCC[C@H](C)Oc2ccc(NC(=O)Cc3ccccc3)cc2C1=O,-44.9,x,x,x,x,x,x
COCC#Cc1ccc2c(c1)O[C@H](CN(C)S(=O)(=O)c1ccc(F)cc1)[C@H](C)CN([C@H](C)CO)S2(=O)=O,-47.7,67.9,-1.6,x,x,x,x
COCC(=O)Nc1ccc2c(c1)[C@@H]1C[C@@H](CC(=O)NCc3ccccc3OC)O[C@@H](CO)[C@@H]1O2,-18.4,-4.4,-3.5,x,x,x,x
O=S(=O)(Cc1ccccc1)N1CCCCN2[C@H](CO)[C@H](c3ccc(-c4ccc(F)cc4)cc3)[C@H]2C1,-48.4,u,47.5,93.7,101.8*,64.0*,104.0*
C[C@H](CO)N1C[C@H](C)[C@H](CN(C)S(=O)(=O)c2ccc(Cl)cc2)OCCCC[C@H](C)Oc2ccc(NC(=O)Cc3ccccc3)cc2C1=O,-71.8,105.4*,3.3,99.9*,108.9*,-10.9,11.1
C[C@H](CO)N1C[C@H](C)[C@H](CN(C)S(=O)(=O)c2cn(C)cn2)Oc2c(NC(=O)Nc3ccc(F)cc3)cccc2C1=O,26.3,x,1.5,x,x,x,x
CCC(=O)N1CC[C@@H]2[C@H]1c1cc(-c3ccc(C#N)cc3)ccc1N(C)[C@H]2CO,18.4,81.0,0.6,x,x,x,x
COc1ccc2c3c(n(C)c2c1)[C@@H](CO)N(Cc1ccccn1)CC31CN(C(=O)NC(C)C)C1,-30.0,x,19.9,x,x,x,x
C[C@@H]1CN([C@H](C)CO)C(=O)c2cccc(NC(=O)CCCCCC(=O)Nc3ccccc3N)c2O[C@H]1CN(C)CC1CC1,-74.8,x,-4.3,x,x,x,x
COc1ccc(CN(C)C[C@@H]2OCCCC[C@H](C)Oc3ccc(NC(=O)NC4CCCCC4)cc3C(=O)N([C@H](C)CO)C[C@@H]2C)cc1,5.0,-32.6,-2.0,x,x,x,x
COc1ccc2c3c(n(C)c2c1)[C@H](CO)N(C(=O)NC1CCCC1)CC31CCN(C(C)=O)CC1,-17.3,x,-8.6,x,x,x,x
CCC(=O)Nc1ccc2c(c1)C(=O)N(C)C[C@H](OC)[C@@H](C)CN(Cc1ccccc1)[C@H](C)CO2,-2.7,-53.1,x,x,x,x,x
SMILES,Pf Dd2 inh,T cruzi growth-1,C diff growth,T cruzi growth-2,T cruzi growth-3,3T3 cytotox,NIH3T3 tox 2
O=C(c1ccc(F)cc1)N1CCCCN2[C@H](CO)[C@@H](c3ccc(-c4ccc(F)cc4)cc3)[C@H]2C1,17.9,111.0*,10.1,104.1*,67.9,36.9*,103.2*
CN1[C@H](C(=O)Nc2ccccc2)[C@@H](CO)[C@@H]2Cn3c(ccc(-c4ccc(F)cc4)c3=O)[C@@H]21,x,+,-6.3,102.7*,11.4,-15.7,11.0
COc1ccc(CN(C)C[C@H]2Oc3c(NC(=O)c4ccncc4)cccc3C(=O)N([C@@H](C)CO)C[C@@H]2C)cc1,1.3,99.9*,4.2,94.6,79.6,11.8,37.4*
CC(C)CC#Cc1ccc2c(c1)O[C@@H](CN(C)Cc1cccc(F)c1)[C@@H](C)CN([C@H](C)CO)S2(=O)=O,-44.2,69.0,22.3,x,x,x,x
COc1cccc(S(=O)(=O)N[C@H]2C=C[C@@H](CC(=O)NC3CCC3)O[C@@H]2CO)c1,-5.1,-59.8,-6.8,x,x,x,x
C[C@@H]1CN([C@@H](C)CO)S(=O)(=O)c2ccc(C3=CCCCC3)cc2O[C@H]1CN(C)C(=O)Cc1ccncc1,-72.5,80.5,-1.9,x,x,x,x
C[C@@H]1CN([C@@H](C)CO)C(=O)c2cc(NC(=O)CCCN(C)C)ccc2O[C@@H](C)CCCCO[C@@H]1CN(C)C(=O)Cc1ccccc1,x,34.6,3.2,x,x,x,x
O=C(C[C@H]1C=C[C@H](NC(=O)CCN2CCCCC2)[C@@H](CO)O1)Nc1ccc(-c2ccccc2)cc1,-11.3,-91.2,x,x,x,x,x
COc1ccccc1-c1ccc([C@@H]2[C@@H](CO)N3CCCCN(C(=O)NC4CCCC4)C[C@@H]23)cc1,12.9,77.4,16.1,x,x,x,x
O=C(CC1CC1)Nc1ccc2c(c1)[C@H]1C[C@@H](CC(=O)N3CCc4ccccc4C3)O[C@@H](CO)[C@H]1O2,-20.6,39.0,-2.8,x,x,x,x

# Screens from PubChem.
